Screens as filed in PubChem.
Shiga inhibitor = blocks Shiga toxin action in Vero cells | inhibition, % at 38.7 µM | AID 2315 | Vero cells, Shiga toxin protein synthesis inhibition reporter | 290,000 compounds, 9.2% hits; in the data active = inhibition mostly above about 28%, no sharp cut-off; inactive = mostly below about 43%
Pf growth 96h = P. falciparum growth inhibition at 96 hours; P. falciparum luciferase reporter growth, 96 h; 320,000 compounds, 6.9% hits; Potency, µM (highest dose often 28.7 µM), usual class: inhibitors
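Parasite growth measured via integrated firefly luciferase reporter in P. falciparum. Infected erythrocytes at 2% hematocrit, 0.05% parasitemia final were treated 96 hours at 37 C under 5% CO2, and luminescence was read.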
NS1 function inh = inhibitors of influenza NS1 protein function; 270,000 compounds, 0.4% hits; Potency, µM (highest dose often 46.1 µM); AID 2326; calls by dose curve; also: actives are rising curves; nearly all actives have a fitted effect of over 50% in size
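S. cerevisiae expressing influenza A NS1, grown in glucose, washed, then diluted 1:100 into pH 6.0 -URA galactose medium with 23 nl compound. Growth recovery read as OD600; NS1-free strain serves as control.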
Cycloheximide cs = affects cycloheximide protein synthesis inhibition readout, counter-screen; max response, %; cell reporter, cycloheximide protein synthesis inhibition counterscreen; AID 2314; 300,000 compounds, 12% hits; in the data active = max response mostly above about 13%, no sharp cut-off; inactive = mostly below about 14%; also: read at 38.3 µM for the half of the compounds with a filed dose
Sm TGR inh = S. mansoni TGR enzyme inhibition | purified TGR, DTNB reduction, TNB absorbance 405 nm | Potency, µM (series often up to 114 µM), actives largely listed as inhibitors | 360,000 compounds, 3% hits | AID 485364; also: nearly all actives have a fitted effect of over 60% in size
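TGR 20 nM + NADPH 100 uM (dispensed conc.), cpd preinc 15 min RT; start with NADPH (500 uM addition) then DTNB (15 mM addition). Kinetic TNB absorbance, 405 nm filter. Four-parameter Hill fit across titration.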
Pf growth 48h = inhibits P. falciparum growth in the first generation, 48 h. P. falciparum luciferase growth in erythrocytes, 48 h. Potency, µM (highest dose often 28.7 µM), usual class: inhibitors. 310,000 compounds, 5.9% hits. AID 504832
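Growth was read as firefly luciferase luminescence after a 48 h, 37 C, 5% CO2 exposure of compounds to reporter-bearing P. falciparum cultures (0.1% parasitemia, 2% hematocrit final) in Albumax-supplemented RPMI 1640.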
Hits are given with their value; n = inactive; u = inconclusive; x = not tested or not shown; + = active, no number; ! = not confirmed by another sample; [ ] = another dose, or the depositor's remark. This is a sample that favours compounds with a hit; in the whole collection about 21% have one here. Unless noted, calls follow the shape of the dose curve; as a rule, active = well fitted curve in the direction sought with a large enough effect; inconclusive = small, poorly fitted or top-dose-only effect, or another doubt; inactive = no such curve, though single readings can be large; an effect the other way counts as inactive or inconclusive.

SMILES | Shiga inhibitor | Pf growth 96h | NS1 function inh | Cycloheximide cs | Sm TGR inh | Pf growth 48h
O=C(CN1C(=O)S/C(=C/c2ccncc2)C1=O)Nc1ccccc1 | n | u | n | n | n | n
CCOC(=O)c1ccc(NC(=O)c2sc3nc4n(c(=O)c3c2C)CCC4)cc1 | n | 15µM | n | n | n | u
CCC(Sc1ccc(C(=O)O)cc1)C(=O)O (stereo unspecified) | n | u | n | n | n | n
Fc1ccc(-c2cc(C(F)(F)C(F)F)[nH]n2)cc1 | 65 | n | n | 27 | n | n
CCOP(=O)(NC12CC3CC(CC(C3)C1)C2)NC12CC3CC(CC(C3)C1)C2 | n | 2.9µM | n | n | n | 3.7µM
COc1cccc(N2CCN(C(=O)CCS(=O)(=O)c3ccc4c(c3)CC(=O)N4C)CC2)c1 | x | x | x | x | n | x
COc1cccc(C2C(C#N)=C(N)N(N(C)C)C3=C2C(=O)CCC3)c1 (stereo unspecified) | n | n | n | n | n | n
O=C(CN1C=NS(=O)(=O)c2ccccc21)Nc1ccc(Br)cc1 | x | x | x | x | n | x
NC(=O)c1cc(-c2ccncc2)nc2ccc(Cl)cc12 | n | u | n | n | x | u
COc1ccc(C2C(C(=O)Nc3cc(C)on3)c3ccccc3C(=O)N2C)cc1OC (stereo unspecified) | n | u | n | n | n | u
O=C(Cn1nc(C(F)(F)F)c2c1CCCC2)NCCN1CCOCC1 | n | 15µM | n | n | n | 12µM
Cc1cc(NC(=O)CCC(=O)N(Cc2ccc(F)cc2)C(C(=O)NC2CCCC2)c2ccco2)no1 (stereo unspecified) | n | n | n | n | n | n
Cc1ccccc1C(=O)OCCCN=C1NS(=O)(=O)c2ccccc21 | n | n | n | n | n | n
CC(=O)c1cccc(Nc2c3c(nc4ccccc24)CCC3)c1 | n | n | n | n | n | u
COc1ncccc1C(=O)N1CCCC(C(=O)c2cc(F)ccc2F)C1 (stereo unspecified) | n | n | n | n | n | n
NC(=O)Cc1nc(-c2ccc(Br)cc2)cs1 | 36.6 | n | n | n | n | n
CCn1cc(C(=O)NCC(C)C)c(=O)c2cc(F)c(N3CCN(C)CC3)cc21 | n | n | n | n | n | n
O=C(NCCc1ccc(Cl)cc1)c1ccc2ccccc2n1 | 69.8 | n | n | 21.9 | n | n
O=C(N/N=C/c1ccc([N+](=O)[O-])s1)c1cccc(Br)c1 | n | 4.1µM | n | n | n | 4.1µM
COc1ccccc1N1CCN(C(=O)c2c(-c3c(F)cccc3Cl)noc2C)CC1 | n | 12µM | n | n | n | u
CCn1cc(/C=C/c2cc[n+](C)cc2)c2ccccc21 | n | 0.21µM | n | n | n | 0.37µM
CCOc1ccc(CNC(=O)CCC(=O)n2nc(C)c3ccccc32)cc1 | n | u | n | n | n | n
O=C(NCCCO)Nc1ccc2nc(-c3ccco3)c(-c3ccco3)nc2c1 | n | x | u | n | 0.28µM | n
C=CCNC(=O)C1CCN(c2nc(C)cc(-c3ccccc3)n2)CC1 | 131.6 | n[5.75 µM] | n | 35.6 | n | u
COc1ccc(N2CCN(C(=O)CCn3nc(C)c(S(=O)(=O)N4CCCC4)c3C)CC2)cc1 | x | x | x | x | n | x
SMILES | Shiga inhibitor | Pf growth 96h | NS1 function inh | Cycloheximide cs | Sm TGR inh | Pf growth 48h
CN(C)C1=NC[C@H](Cc2ccccc2)N1CC1CCCC1 | x | u | x | x | n | u
CCN1CCCC(CO)(Cc2ccccc2)C1 (stereo unspecified) | n | u | n | n | u | n
CC(=O)C1CCN(Cc2ccccc2)CC1 | n | n | n | n | n | x
c1ccc(Oc2cc(-n3cccn3)ncn2)cc1 | 73.6 | x | n | 53.7 | n | n
COc1ccccc1C(=O)Nc1ccc(S(=O)(=O)N2CCc3ccccc32)cc1 | n | u | u | n | n | x
CSc1nc(-c2ccco2)nn1C(=O)c1ccc(C)cc1 | n | n | n | n | u | n
Cc1cc(O)cc2c(=O)c3ccccc3sc12 | 131.0 | u | x | 42.4 | n | u
COc1ccccc1CN1CC(C(=O)NCCN2CCOC2=O)CCC1=O (stereo unspecified) | n | n | n | n | n | n
CCOC(=O)CCSc1nc2c(c(C(F)(F)F)c1C#N)CCC2 | n | n | n | n | n | 9.3µM
CCn1c(C)csc1=NC(=O)c1ccccc1 | 34 | n | n | 29 | n | n
COC(=O)c1nc(NC(=O)C(C)C)n[nH]1 | n | 5.86µM | n | n | 17.8µM | u
O=c1c2ccccc2nnn1COc1ccc(F)cc1Cl | 55 | n | n | 41 | n | n
C[n+]1ccn(CC(=O)c2cc(C(C)(C)C)c(O)c(C(C)(C)C)c2)c1 | n | n | n | n | n | 9.3µM
C=C(C)C1CC=C(C)/C(=N/NC(=O)CNc2ccc(OCC)cc2)C1 (stereo unspecified) | n | u | n | n | n | u
CC(C)c1ccc(NC(=O)c2cccc(Br)c2)cc1 | 119 | n | x | 36 | n | n
COc1cc(OC)cc(C(=O)N2CCN(C(=O)COc3ccccc3)CC2)c1 | x | x | x | x | n | x
Cc1cccc(CN2C(=O)c3ccccc3Sc3ccc(C(=O)NCc4ccco4)cc32)c1 | x | x | x | x | n | x
Nc1cc2c(cc1O)CCCC2 | n | u | n | 51.4 | 39.8µM | u
CCOc1cc(/C=C2/C(=N)N3C(=NC2=O)SN=C3S(=O)(=O)CC)ccc1OC(=O)c1ccco1 | n | 10.4µM | n | n | n | n
COc1ccc(Cn2ccc3nc(C)c(C(=O)N4CCN(c5ccc(F)cc5)CC4)cc3c2=O)cc1 | x | x | x | x | n | x
c1ccc(CN2CCN(C(c3ccccc3)c3ccccc3)CC2)cc1 | n | u | n | n | n | u
CCCOc1ccc(-c2nc3ccc(Br)cc3c(=O)o2)cc1 | x | x | x | x | n | x
O=c1[nH]cnc2scc(-c3ccc(F)cc3)c12 | n | n | n | n | n | n
COc1ccc(N=C2SCC(=O)N2Cc2ccccc2)cc1 | n | 9.3µM | x | n | n | n
Cc1nn(-c2ccccc2)c(Cl)c1/C=N/NC(=O)c1ccc(CNc2ccccc2)o1 | 44.5 | u | n | 25.3 | n | u
SMILES | Shiga inhibitor | Pf growth 96h | NS1 function inh | Cycloheximide cs | Sm TGR inh | Pf growth 48h
Cc1ccc(NC(=O)c2cccnc2C(=O)O)nc1 | n | n | n | n | n | n
COc1ccc(-c2cc3nnc(-c4ccccc4)nc3s2)cc1 | + | n | n | 49.8 | n | n
CN(C)S(=O)(=O)c1ccc(Nc2ccc(-c3ccc4c(c3)OCCO4)nn2)cc1 | n | 5.9µM | n | n | n | u
c1ccc(COc2ccccc2CNC23CC4CC(CC(C4)C2)C3)cc1 | n | u | n | n | n | u
Cc1ccc(S(=O)(=O)N(CC(=O)NCc2ccncc2)C2CCCCC2)cc1 | n | 8.3µM | n | n | n | u
CCn1ccc2cc(S(=O)(=O)N3CCC(C(=O)NCc4cccc(C)c4)CC3)ccc21 | x | x | x | x | n | x
CCOc1ccc(/C=C(\C#N)C(=O)Nc2sc3c(c2C(=O)OC)CCC3)cc1OC | x | x | x | x | n | x
COCCN(C(=O)Cn1nnc2ccccc21)C(C(=O)NC1CCCCC1)c1ccc(OC)cc1OC (stereo unspecified) | n | u | n | n | n | u
